# Data from PubChem BioAssay AID1159580 (chemical genetic matrix, 2015).
# About 2,000 (36%) of roughly 5,500 compounds were called active. Another 18% or so got no clear call; they are omitted. This is one part of the list. Values without a mark were called inactive. Rule as the data show it: active = normalized growth mostly below about 0.91 (no sharp cut-off); inconclusive = no clear call, values can overlap the other calls; inactive = mostly above about 0.92.
# Test: chemical genetic growth profiling, strain panel (AID 1159580);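 also: tested at 20 µM; growth read once vehicle control cultures reached saturation at 30 °C; 1 = growth at the plate median or of vehicle wells; lower values mean less growth of the strain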
# Settings: growth OD
# [1] = S. cerevisiae deletion strains, locus YAL013W, strain DEP1, hits give low values
# [2] = S. cerevisiae deletion strains, locus YAL040C, strain CLN3, hits give low values
# [3] = S. cerevisiae deletion strains, locus YCL061C, strain MRC1 (second series), hits give low values
# [4] = S. cerevisiae deletion strains, locus YDR150W, strain NUM1, hits give low values
# [5] = S. cerevisiae deletion strains, locus YDR363W, strain ESC2, hits give low values
# [6] = S. cerevisiae deletion strains, locus YER002W, strain NOP16, hits give low values
# [7] = S. cerevisiae deletion strains, locus YGR078C, strain PAC10, hits give low values
# [8] = S. cerevisiae deletion strains, locus YGR229C, strain SMI1, hits give low values
# [9] = S. cerevisiae deletion strains, locus YJR075W, strain HOC1, hits give low values
# [10] = S. cerevisiae deletion strains, locus YNL128W, strain TEP1, hits give low values
# [11] = S. cerevisiae deletion strains, locus YNL175C, strain NOP13, hits give low values
# [12] = S. cerevisiae deletion strains, locus YNL197C, strain WHI3, hits give low values
# [13] = S. cerevisiae deletion strains, locus YNL224C, strain SQS1, hits give low values
# [14] = S. cerevisiae deletion strains, locus YNL322C, strain KRE1, hits give low values
# [15] = S. cerevisiae deletion strains, locus YOR083W, strain WHI5 (second series), hits give low values
# [16] = S. cerevisiae deletion strains, locus YPL055C, strain LGE1, hits give low values
# [17] = S. cerevisiae deletion strains, locus YPL241C, strain CIN2, hits give low values
# [18] = S. cerevisiae deletion strains, locus YDL101C, strain DUN1, hits give low values
# [19] = S. cerevisiae deletion strains, locus YHR030C, strain SLT2, hits give low values
# [20] = S. cerevisiae deletion strains, locus YMR263W, strain SAP30, hits give low values
structure (smiles),measurement,setting,value
N#C/C(=C\c1ccc(O)c(O)c1)C(=O)Nc1ccccc1,normalized growth,[1],0.988
same,normalized growth,[2],1
same,normalized growth,[3],1.01
same,normalized growth,[4],0.996
same,normalized growth,[5],1.05
same,normalized growth,[6],1.01
same,normalized growth,[7],1.05
same,normalized growth,[8],0.966
same,normalized growth,[9],1.01
same,normalized growth,"S. cerevisiae deletion strains, locus YMR307W, strain GAS1, hits give low values",1
same,normalized growth,[10],1.04
same,normalized growth,[11],1.03
same,normalized growth,[12],1
same,normalized growth,[13],1.03
same,normalized growth,[14],0.989
same,normalized growth,[15],1.02
same,normalized growth,[16],1.01
same,normalized growth,[17],1.01
CN(C)/C=C(\C#N)C(=O)Nc1ccc(F)c(Cl)c1,normalized growth,[1],0.971
same,normalized growth,"S. cerevisiae deletion strains, locus YBR229C, strain ROT2, hits give low values",1.01
same,normalized growth,"S. cerevisiae deletion strains, locus YCL061C, strain MRC1, hits give low values",0.978
same,normalized growth,[18],0.981
same,normalized growth,[4],0.991
same,normalized growth,"S. cerevisiae deletion strains, locus YEL061C, strain CIN8, hits give low values",1.01
same,normalized growth,[7],0.992
same,normalized growth,[19],0.983
same,normalized growth,"S. cerevisiae deletion strains, locus YHR087W, strain rtc3, hits give low values",1.01
same,normalized growth,"S. cerevisiae deletion strains, locus YJR043C, strain POL32, hits give low values",0.97
same,normalized growth,[9],1.01
same,normalized growth,"S. cerevisiae deletion strains, locus YKL190W, strain CNB1, hits give low values",1.01
same,normalized growth,"S. cerevisiae deletion strains, locus YLR039C, strain RIC1, hits give low values",1.07
same,normalized growth,"S. cerevisiae deletion strains, locus YLR058C, strain SHM2 (second series), hits give low values",1.01
same,normalized growth,"S. cerevisiae deletion strains, locus YLR085C, strain ARP6, hits give low values",0.912
same,normalized growth,"S. cerevisiae deletion strains, locus YLR262C, strain YPT6, hits give low values",1.16
same,normalized growth,"S. cerevisiae deletion strains, locus YML094W, strain GIM5, hits give low values",0.988
same,normalized growth,"S. cerevisiae deletion strains, locus YMR219W, strain ESC1, hits give low values",1.01
same,normalized growth,[20],1
same,normalized growth,[10],1
same,normalized growth,"S. cerevisiae deletion strains, locus YNL153C, strain GIM3, hits give low values",0.976
same,normalized growth,"S. cerevisiae deletion strains, locus YNL298W, strain CLA4 (second series), hits give low values",0.97
same,normalized growth,[14],1.02
same,normalized growth,"S. cerevisiae deletion strains, locus YNR030W, strain Alg12, hits give low values",1.01
same,normalized growth,"S. cerevisiae deletion strains, locus YOL006C, strain TOP1, hits give low values",0.965
same,normalized growth,[16],0.959
same,normalized growth,[17],0.977
same,normalized growth,"S. cerevisiae deletion strains, locus YPR135W, strain CTF4, hits give low values",0.991
same,normalized growth,"S. cerevisiae strains, strain wild type, hits give low values",1.01
Cn1c([N+](=O)[O-])cnc1/C=C(\C#N)C(=O)Nc1ccc(F)cc1,normalized growth,"S. cerevisiae deletion strains, locus YAR019C, strain CDC15, hits give low values",0.267 (active)
same,normalized growth,"S. cerevisiae deletion strains, locus YBL105C, strain PKC1, hits give low values",0.368 (active)
same,normalized growth,"S. cerevisiae deletion strains, locus YBR135W, strain CKS1, hits give low values",0.436 (active)
same,normalized growth,"S. cerevisiae deletion strains, locus YBR136W, strain MEC1, hits give low values",0.608 (active)
same,normalized growth,"S. cerevisiae deletion strains, locus YBR160W, strain CDC28, hits give low values",0.639 (active)
same,normalized growth,"S. cerevisiae deletion strains, locus YDL017W, strain CDC7, hits give low values",0.541 (active)
same,normalized growth,"S. cerevisiae deletion strains, locus YDL028C, strain MPS1, hits give low values",0.874 (active)
same,normalized growth,[18],0.852 (active)
same,normalized growth,"S. cerevisiae deletion strains, locus YDL108W, strain KIN28, hits give low values",0.92
same,normalized growth,"S. cerevisiae deletion strains, locus YDL214C, strain PRR2, hits give low values",0.37 (active)
same,normalized growth,"S. cerevisiae deletion strains, locus YDR052C, strain DBF4, hits give low values",0.936
same,normalized growth,"S. cerevisiae deletion strains, locus YDR226W, strain ADK1, hits give low values",0.642 (active)
same,normalized growth,"S. cerevisiae deletion strains, locus YDR477W, strain SNF1, hits give low values",0.104 (active)
same,normalized growth,"S. cerevisiae deletion strains, locus YER123W, strain YCK3, hits give low values",0.408 (active)
same,normalized growth,"S. cerevisiae deletion strains, locus YER133W, strain GLC7, hits give low values",0.3 (active)
same,normalized growth,"S. cerevisiae deletion strains, locus YFL009W, strain cdc4, hits give low values",0.913
same,normalized growth,"S. cerevisiae deletion strains, locus YFL029C, strain CAK1, hits give low values",0.542 (active)
same,normalized growth,"S. cerevisiae deletion strains, locus YFR019W, strain FAB1, hits give low values",0.262 (active)
same,normalized growth,"S. cerevisiae deletion strains, locus YFR028C, strain CDC14, hits give low values",0.2 (active)
same,normalized growth,"S. cerevisiae deletion strains, locus YGR040W, strain KSS1, hits give low values",0.139 (active)
same,normalized growth,"S. cerevisiae deletion strains, locus YGR052W, strain FMP48, hits give low values",0.305 (active)
same,normalized growth,"S. cerevisiae deletion strains, locus YGR092W, strain DBF2, hits give low values",0.118 (active)
same,normalized growth,[19],0.234 (active)
same,normalized growth,"S. cerevisiae deletion strains, locus YHR079C, strain IRE1, hits give low values",0.366 (active)
same,normalized growth,"S. cerevisiae deletion strains, locus YHR082C, strain KSP1, hits give low values",0.371 (active)
same,normalized growth,"S. cerevisiae deletion strains, locus YHR205W, strain SCH9, hits give low values",0.0146 (active)
same,normalized growth,"S. cerevisiae deletion strains, locus YIL147C, strain SLN1, hits give low values",0.741 (active)
same,normalized growth,"S. cerevisiae deletion strains, locus YJL095W, strain BCK1, hits give low values",0.149 (active)
same,normalized growth,"S. cerevisiae deletion strains, locus YJL157C, strain FAR1, hits give low values",0.346 (active)
same,normalized growth,"S. cerevisiae deletion strains, locus YJR016C, strain ILV3, hits give low values",0.436 (active)
same,normalized growth,"S. cerevisiae deletion strains, locus YJR066W, strain TOR1 (second series), hits give low values",0.116 (active)
same,normalized growth,"S. cerevisiae deletion strains, locus YJR066W, strain TOR1, hits give low values",0.207 (active)
same,normalized growth,"S. cerevisiae deletion strains, locus YKL048C, strain ELM1, hits give low values",0.168 (active)
same,normalized growth,"S. cerevisiae deletion strains, locus YKL067W, strain YNK1, hits give low values",0.43 (active)
same,normalized growth,"S. cerevisiae deletion strains, locus YKL101W, strain HSL1, hits give low values",0.157 (active)
same,normalized growth,"S. cerevisiae deletion strains, locus YKL193C, strain SDS22, hits give low values",0.399 (active)
same,normalized growth,"S. cerevisiae deletion strains, locus YKL203C, strain TOR2, hits give low values",0.119 (active)
same,normalized growth,"S. cerevisiae deletion strains, locus YLR113W, strain HOG1, hits give low values",0.319 (active)
same,normalized growth,"S. cerevisiae deletion strains, locus YLR133W, strain CKI1, hits give low values",0.111 (active)
same,normalized growth,"S. cerevisiae deletion strains, locus YLR403W, strain SFP1, hits give low values",0.0176 (active)
same,normalized growth,"S. cerevisiae deletion strains, locus YML070W, strain DAK1, hits give low values",0.28 (active)
same,normalized growth,"S. cerevisiae deletion strains, locus YMR001C, strain CDC5, hits give low values",0.438 (active)
same,normalized growth,"S. cerevisiae deletion strains, locus YMR205C, strain PFK2 (second series), hits give low values",0.139 (active)
same,normalized growth,"S. cerevisiae deletion strains, locus YMR277W, strain FCP1, hits give low values",0.347 (active)
same,normalized growth,"S. cerevisiae deletion strains, locus YNL006W, strain LST8, hits give low values",0.219 (active)
same,normalized growth,"S. cerevisiae deletion strains, locus YNL020C, strain ARK1, hits give low values",0.119 (active)
same,normalized growth,"S. cerevisiae deletion strains, locus YNL161W, strain CBK1, hits give low values",0.324 (active)
same,normalized growth,"S. cerevisiae deletion strains, locus YNL183C, strain NPR1, hits give low values",0.168 (active)
same,normalized growth,"S. cerevisiae deletion strains, locus YNL207W, strain RIO2, hits give low values",0.635 (active)
same,normalized growth,"S. cerevisiae deletion strains, locus YNL222W, strain SSU72, hits give low values",0.411 (active)
same,normalized growth,"S. cerevisiae deletion strains, locus YNL307C, strain MCK1 (second series), hits give low values",0.117 (active)
same,normalized growth,"S. cerevisiae deletion strains, locus YOL078W, strain AVO1, hits give low values",0.47 (active)
same,normalized growth,"S. cerevisiae deletion strains, locus YOL136C, strain PFK27, hits give low values",0.431 (active)
same,normalized growth,"S. cerevisiae deletion strains, locus YOR061W, strain CKA2, hits give low values",0.168 (active)
same,normalized growth,"S. cerevisiae deletion strains, locus YOR119C, strain RIO1, hits give low values",0.162 (active)
same,normalized growth,"S. cerevisiae deletion strains, locus YOR231W, strain MKK1, hits give low values",0.418 (active)
same,normalized growth,"S. cerevisiae deletion strains, locus YOR329C, strain SCD5, hits give low values",0.372 (active)
same,normalized growth,"S. cerevisiae deletion strains, locus YPL031C, strain PHO85, hits give low values",0.104 (active)
same,normalized growth,"S. cerevisiae deletion strains, locus YPL153C, strain RAD53, hits give low values",0.112 (active)
same,normalized growth,"S. cerevisiae deletion strains, locus YPL204W, strain HRR25, hits give low values",0.109 (active)
same,normalized growth,"S. cerevisiae deletion strains, locus YPL209C, strain IPL1, hits give low values",0.476 (active)
same,normalized growth,"S. cerevisiae deletion strains, locus YPL256C, strain CLN2, hits give low values",0.448 (active)
same,normalized growth,"S. cerevisiae deletion strains, locus YPR025C, strain CCL1, hits give low values",0.403 (active)
same,normalized growth,"S. cerevisiae deletion strains, locus YPR106W, strain ISR1, hits give low values",0.968
Nc1nc2[nH]c(=O)cnc2c(=O)[nH]1,normalized growth,[1],0.996
same,normalized growth,[2],1.06
same,normalized growth,[3],0.994
same,normalized growth,[5],0.985
same,normalized growth,[6],0.949
same,normalized growth,[8],1.01
same,normalized growth,[20],0.99
same,normalized growth,[11],0.983
same,normalized growth,[12],0.977
same,normalized growth,[13],0.987
same,normalized growth,[14],1.01
same,normalized growth,[15],0.988
